From PubChem
Rows were chosen to be rich in hits. Some 19% of all compounds tested hit in one or more screens of this group.
TGFb inhibitor: qHTS for Inhibitors of TGF-b | HepG2 CAGA-GFP TGF-b/SMAD3 reporter, GFP fluorescence, 18 h; TGF-beta stimulated, 500 pg/mL final | hit rate 1.2% among 410,000 | Potency, µM (titrated, usually from 46.1 µM), for the others: top-dose activity, negative = inhibition, most hits filed as inhibitors; note: potency is the fitted concentration of half-maximal effect; % is set by controls: 0 for no effect and ±100 for the full control effect; nearly all actives have a fitted effect of over 65% in size
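Using HEPG2 CAGA-GFP reporter cells at 1000 cells/well, we pinned test compounds, stimulated with recombinant TGF-beta (500 pg/mL final) and measured total well GFP after 18 h.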
DT40 TDP1 CPT: qHTS for Inhibitors of human tyrosyl-DNA phosphodiesterase 1 (TDP1): qHTS in cells in presence of CPT | chicken DT40 Tdp1-/-;hTDP1 cells + 20 nM CPT, ATP luminescence, 48 h | Potency, µM (titrated, usually from 46.2 µM), for inactives: at the highest dose activity change, negative = growth inhibition, usual class: inhibitors | hit rate 12% among 420,000 | AID 686979, 2013; note: potency is the fitted concentration of half-maximal effect; % is set by controls: 0 for no effect and ±100 for the full control effect; nearly all actives have a fitted effect of over 55% in size
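Chicken DT40 Tdp1-/- cells complemented with human TDP1, 400 cells/well, exposed to compounds plus 20 nM camptothecin for at least 48 h at 37 C; viability read as ATP content by CellTiter-Glo luminescence.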
HepG2 tox: qHTS for Inhibitors of TGF-b: Cytotox Counterscreen. HepG2 CAGA-GFP viability, ATP luminescence, 18 h. Potency, µM (titrated, usually from 46.1 µM), for inactives: at the highest dose activity change, negative = cytotoxicity, usual class: cytotoxic. hit rate 0.76% among 410,000; note: potency is the fitted concentration of half-maximal effect
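HepG2 CAGA-GFP cells (1000/well, DMEM with 1% FBS) received compound, then TGF-beta at 500 pg/mL final, and were incubated 18 hours at 37 degrees C. Viability was read by CellTiter-Glo luminescence. Media-only wells were set as complete cell-killing and DMSO as no toxicity.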
TDP1 cell noCPT: qHTS for Inhibitors of human tyrosyl-DNA phosphodiesterase 1 (TDP1): qHTS in cells in absence of CPT | DT40 Tdp1-/- hTDP1 cells, no CPT, ATP luminescence, 48 h | Potency, µM (highest dose often 46.2 µM), for the others: top-dose activity change, negative = growth inhibition, actives largely listed as inhibitors | hit rate 15% among 420,000 | AID 686978, 2013; note: potency is the fitted concentration of half-maximal effect; % is set by controls: 0 for no effect and ±100 for the full control effect; nearly all actives have a fitted effect of over 55% in size
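Stably hTDP1-transfected Tdp1-null chicken DT40 cells were treated with library compounds minus camptothecin and grown for at least 48 hr at 37 °C, after which cellular ATP was quantified by luminescence.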
ASM inhibitor: Inhibitors of Secretory Acid Sphingomyelinase (S-ASM): qHTS; Sphingomyelin phosphodiesterase (Homo sapiens), P17405; placental ASM, HMU-PC fluorogenic substrate, 60 min; Potency, µM (doses to about 57.5 µM), for the others: at the top dose activity change, negative = inhibition, actives largely listed as inhibitors; hit rate 0.006% among 340,000; note: potency is the fitted concentration of half-maximal effect
Target sequence (P17405 47-631 limits assumed): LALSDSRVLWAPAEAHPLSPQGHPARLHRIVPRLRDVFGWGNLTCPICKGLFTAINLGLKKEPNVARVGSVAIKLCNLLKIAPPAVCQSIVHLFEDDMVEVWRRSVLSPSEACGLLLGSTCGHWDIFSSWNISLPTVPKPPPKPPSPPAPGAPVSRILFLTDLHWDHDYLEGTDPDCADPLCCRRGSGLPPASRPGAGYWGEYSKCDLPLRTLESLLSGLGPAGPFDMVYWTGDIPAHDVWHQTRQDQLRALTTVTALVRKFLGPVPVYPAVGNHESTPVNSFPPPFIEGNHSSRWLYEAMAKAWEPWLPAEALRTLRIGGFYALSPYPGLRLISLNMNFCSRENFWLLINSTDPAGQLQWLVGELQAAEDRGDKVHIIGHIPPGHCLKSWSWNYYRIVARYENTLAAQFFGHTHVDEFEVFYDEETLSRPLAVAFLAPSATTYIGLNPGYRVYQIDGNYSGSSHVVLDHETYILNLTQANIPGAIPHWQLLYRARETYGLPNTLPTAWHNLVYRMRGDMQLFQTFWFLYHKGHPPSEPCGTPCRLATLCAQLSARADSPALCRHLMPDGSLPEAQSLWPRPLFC
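Human placenta-derived ASM preincubated with compound 10 min at room temperature, then reacted with 9 uM (final) fluorogenic HMU-PC substrate for 60 min at 37 C. Stop solution raises pH to 10; fluorescence read at Ex 386/Em 447 nm.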
IL1B secr inh: qHTS for Inhibitors of Inflammasome Signaling: IL-1-beta AlphaLISA Primary Screen. THP-1 LPS/ATP IL-1B secretion, AlphaLISA, 16 h; stronger effect = lower value. activity change, % at 57.5 µM. hit rate 4.7% among 360,000. AID 743279, 2014; in the data active = activity change below about -50%; inconclusive = mostly about -30% to -49%; note: % is set by controls: 0 for no effect and ±100 for the full control effect
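THP-1 cells pretreated 1 hr with compounds (up to 57.5 uM final), then stimulated with LPS (250 ng/mL final) plus ATP (1.25 mM final); secreted IL-1B measured by AlphaLISA after 16 hr, decreased signal indicating inhibition.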
* hit, by the source's call. Unless noted, calls come from the whole dose curve; as a rule, active = well fitted curve in the direction sought with a large enough effect; inconclusive = small, poorly fitted or top-dose-only effect, or another doubt; inactive = no such curve, though single readings can be large; an effect the other way counts as inactive or inconclusive.

What do the screens show for `CCC(C)NC(=O)CCc1c(C)nc2c(c(C)nn2-c2ccc(C)cc2)c1C` (stereo not drawn)?
DT40 TDP1 CPT: 14.6µM*; HepG2 tox: -5.8%; TDP1 cell noCPT: 7.31µM*

What do the screens show for `O=C(NNc1ccccc1[N+](=O)[O-])Nc1cccc(Cl)c1`?
TGFb inhibitor: inconclusive; DT40 TDP1 CPT: 20.6µM*; HepG2 tox: -32.6%; TDP1 cell noCPT: 14.6µM*; ASM inhibitor: -17.1%; IL1B secr inh: -8.6

Results for O=C(Nc1cc(-c2ccccc2)[nH]n1)c1ccccc1 ?
TGFb inhibitor: -21.3%; DT40 TDP1 CPT: -2.6%; HepG2 tox: -5.3%; TDP1 cell noCPT: inconclusive; ASM inhibitor: -4.5%; IL1B secr inh: -54.0*

Results for Cc1cccc(NC(=S)N2CCN(S(C)(=O)=O)CC2)c1 ?
TGFb inhibitor: -0.9%; DT40 TDP1 CPT: -0.9%; HepG2 tox: 4.8%; TDP1 cell noCPT: 1.9%; ASM inhibitor: 1.7%; IL1B secr inh: 12.3

Results for CCc1cccc(-n2nnc(-c3nc(-c4ccccc4Cl)no3)c2N)c1 ?
TGFb inhibitor: 2.2%; DT40 TDP1 CPT: 7.6%; HepG2 tox: 2.4%; TDP1 cell noCPT: -2.0%

How did C=CCC[C@H](Cc1ccc(F)cc1)C(=O)OC[C@@H](C)NC(=O)[C@@H](CC=C)CC(=O)N[C@H](CO)Cc1ccccc1 do in these assays?
TGFb inhibitor: inconclusive; DT40 TDP1 CPT: inconclusive; HepG2 tox: -25.8%; TDP1 cell noCPT: inconclusive; ASM inhibitor: -13.7%; IL1B secr inh: -3.4

What do the screens show for `CCn1cc(/C=C(\NC(=O)c2ccccc2OC)C(=O)N2CCN(C)CC2)c2ccccc21`?
TGFb inhibitor: -16.6%; DT40 TDP1 CPT: -18.5%; HepG2 tox: -27.8%; TDP1 cell noCPT: -13.6%; ASM inhibitor: 1.1%; IL1B secr inh: -10.9

What do the screens show for `Cc1ccccc1CS(=O)(=O)c1snnc1C`?
TGFb inhibitor: -12.6%; DT40 TDP1 CPT: -23.0%; HepG2 tox: -2.8%; TDP1 cell noCPT: 23.1%; ASM inhibitor: -1.2%; IL1B secr inh: -23.0

Results for Cc1cc(Cl)c(S(=O)(=O)N2CCN(c3ccc(F)cc3)CC2)cc1OCC(=O)NC1CCCCC1 ?
TGFb inhibitor: -17.8%; DT40 TDP1 CPT: 11.6µM*; HepG2 tox: -35.5%; TDP1 cell noCPT: 8.2µM*; ASM inhibitor: -2.9%; IL1B secr inh: -75.5*

How did CCCCCCN1C[C@@H](n2cc(C3CC3)nn2)[C@H](O)C[C@@H]1c1ccc(C)cc1 do in these assays?
TGFb inhibitor: inconclusive; DT40 TDP1 CPT: inconclusive; HepG2 tox: -118.8%; TDP1 cell noCPT: inconclusive; IL1B secr inh: -21.1

Results for COc1cccc(C=O)c1OC(=O)N1CCOCC1 ?
TGFb inhibitor: -2.9%; DT40 TDP1 CPT: inconclusive; HepG2 tox: -0.9%; TDP1 cell noCPT: inconclusive; ASM inhibitor: -0.5%; IL1B secr inh: -14.3

How did CCn1c(=O)c(CCC(=O)N2CCN(c3ccccn3)CC2)c(C)c2c(C)nn(-c3cccc(C)c3)c21 do in these assays?
TGFb inhibitor: -16.9%; DT40 TDP1 CPT: 14.6µM*; HepG2 tox: -5.1%; TDP1 cell noCPT: inconclusive; ASM inhibitor: 1.7%; IL1B secr inh: 10.0

How did O=C1N[C@H](Cc2ccccc2)COC(=O)[C@H](Cc2ccc(F)cc2)C/C=C\C[C@@H]1CC(=O)N(CCO)Cc1ccccc1 do in these assays?
TGFb inhibitor: inconclusive; DT40 TDP1 CPT: inconclusive; HepG2 tox: -10.2%; TDP1 cell noCPT: 16.4µM*; ASM inhibitor: -4.7%; IL1B secr inh: inconclusive

How did Cc1noc(C)c1CSCC(=O)N(C)CC(=O)Nc1cccc(F)c1 do in these assays?
TGFb inhibitor: 1.1%; DT40 TDP1 CPT: 3.9%; HepG2 tox: -14.0%; TDP1 cell noCPT: -24.5%; ASM inhibitor: 6.6%; IL1B secr inh: 6.2

How did COc1cccc(C(=O)C2CCCN(Cc3ccc(OC)c(Cn4cncn4)c3)C2)c1 (stereo not drawn) do in these assays?
TGFb inhibitor: inconclusive; DT40 TDP1 CPT: inconclusive; HepG2 tox: -15.1%; TDP1 cell noCPT: inconclusive; ASM inhibitor: -3.6%; IL1B secr inh: -4.4

How did CCn1c(=S)sc2c(=O)n(-c3ccccc3)c(SCC(=O)NCc3ccco3)nc21 do in these assays?
TGFb inhibitor: 8.3%; DT40 TDP1 CPT: 17.8µM*; HepG2 tox: 5.7%; TDP1 cell noCPT: inconclusive; ASM inhibitor: -1.8%; IL1B secr inh: -12.8

How did Nc1cc(=O)[nH]c(SCc2ccc(Cl)cc2)n1 do in these assays?
TGFb inhibitor: 2.2%; DT40 TDP1 CPT: -2.1%; HepG2 tox: -19.3%; TDP1 cell noCPT: -25.4%; ASM inhibitor: -2.8%; IL1B secr inh: 34.1

Results for CCc1nnc(NC(=O)c2cccc(C(=O)Nc3nnc(CC)s3)n2)s1 ?
TGFb inhibitor: 0.251µM*; DT40 TDP1 CPT: 0.146µM*; HepG2 tox: -53.6%; TDP1 cell noCPT: 0.0206µM*; ASM inhibitor: -1.3%; IL1B secr inh: 75.6

Results for COc1ccc(CCNC(=O)c2cc(-c3ccccn3)nc3c(Cl)cccc23)cc1OC ?
TGFb inhibitor: inconclusive; DT40 TDP1 CPT: -21.3%; HepG2 tox: -0.1%; TDP1 cell noCPT: inconclusive; ASM inhibitor: -1.8%; IL1B secr inh: 3.9

Results for N#Cc1nc(-c2ccc(OCc3ccccc3Cl)cc2)oc1N1CCCCCC1 ?
TGFb inhibitor: 16.9%; DT40 TDP1 CPT: inconclusive; HepG2 tox: 7.4%; TDP1 cell noCPT: 11.2µM*

What do the screens show for `CCCCN(C)CCCNC(=O)C1CCN(c2nc3ccc(CC)cc3s2)CC1`?
TGFb inhibitor: inconclusive; DT40 TDP1 CPT: 6.51µM*; HepG2 tox: 14.1µM*; TDP1 cell noCPT: 5.8µM*

What do the screens show for `Cc1nc(NCCc2ccc(Cl)cc2)c2nnn(Cc3ccccc3)c2n1`?
TGFb inhibitor: 3.1%; DT40 TDP1 CPT: 8.4%; HepG2 tox: -2.6%; TDP1 cell noCPT: 0.2%; ASM inhibitor: 4.0%; IL1B secr inh: 2.6

How did CC(C)(C)c1ccc(C(=O)NC(=S)NNC(=O)COc2ccccc2)cc1 do in these assays?
TGFb inhibitor: -21.7%; DT40 TDP1 CPT: 13µM*; HepG2 tox: -5.4%; TDP1 cell noCPT: 16.4µM*; ASM inhibitor: -2.7%; IL1B secr inh: 78.1
